# Assay results taken from PubChem BioAssay AID757 (NMMLSC, 2007).
# Screen size: about 190,000 compounds; about 520 (0.27%) were called active. Inconclusive results (about 2%) are left out. This excerpt belongs to a sample that is enriched for actives. Unmarked numbers belong to inactive results.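 How the source made its calls: active means GTP binding activity at least 20 points away from the 100% control level, either lower or higher; inconclusive means compound flagged as likely green fluorescent, judged across all proteins; inactive means the rest.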
# Target: Ras-related C3 botulinum toxin substrate 1 (Homo sapiens) (UniProt P63000)
# Assay: wildtype Rac1 GTP binding modulators, primary screen, biochemical, GST-Rac1 beads, flow cytometry, multiplex (AID 757)
# Conditions: fluorescent GTP binding, at 10 µM, actives lie on both sides, 0 = cold GTP competed, 100 = untreated
row,SMILES,GTP binding activity (% of control)
1,CCN(CC)CCCNC(=O)Cn1cnc2sc(C)c(S(=O)(=O)N3CCN(c4ncccn4)CC3)c2c1=O,93%
2,O=C(NCCCN1CCOCC1)c1ccccc1NS(=O)(=O)c1ccc(Br)cc1,100%
3,CCOC(=O)Cc1ncccc1C(=O)Nc1ccc(OC)cc1,100%
4,Cn1cnnc1SCc1nnc(-c2ccccc2Br)o1,87%
5,O=[N+]([O-])c1cccc(Nc2c3ccccc3nc3ccccc23)c1,93%
6,COc1ccc(N2CCN(C(=O)C3CCN(S(=O)(=O)c4ccc(C)cc4)CC3)CC2)cc1,101%
7,Cc1ccc(CCCOC(=O)C[N+]2(C)CCCCC2)cc1,100%
8,CCOC(=O)c1ccc(NNC(C)=O)c([N+](=O)[O-])c1,99%
9,COc1cccc(-n2c(=S)sc3c(=O)n(-c4ccccc4OC)c(SCC4OCCO4)nc32)c1,100%
10,Cc1csc(CN(C)C(=O)CC2C(=O)NCCN2CC(C)(C)C)n1 (centres undefined),98%
11,CCCCCN1CC(O)=C(c2ccccc2)C1=N,104%
12,CCC1CO/C(=C(\C(=C(Cl)Cl)N2CCOCC2)[N+](=O)[O-])N1 (centres undefined),101%
13,COc1ccc(NC(=O)N2CCCC(c3nc(-c4ccc(F)cc4)no3)C2)cc1 (centres undefined),103%
14,CCC(CC)c1nnc(NC(=O)c2nn(C)c(=O)c3ccccc23)s1,96%
15,CC(C)NC(=O)c1ccc(Cl)cc1Cl,103%
16,CCCNC(=S)N1CCCC(c2nc3ccccc3[nH]2)C1 (centres undefined),97%
17,C/C(=N\OCC(=O)Nc1ccc(Br)cc1)c1cccs1,93%
18,COc1ccc(C)cc1NC(=O)NCc1ccccn1,103%
19,COc1cc(NS(=O)(=O)c2ccc(NC(=O)c3ccc(S(=O)(=O)N4CCCCC4)cc3)cc2)ncn1,95%
20,CCN(CC)C(=O)CS(=O)CC(=O)Nc1cc(OCCOC)c(Cl)cc1Cl (centres undefined),103%
21,CC/C(O)=C1\C(=O)CC(C)(C)CC1=NCCc1nc2ccccc2[nH]1,106%
22,Cc1ccc(N(C(=O)Cc2cccs2)C(C(=O)NCC2CCCO2)c2ccncc2)cc1 (centres undefined),108%

row,SMILES,GTP binding activity (% of control)
1,N/C(=N\OC(=O)c1ccc2c(c1)OCO2)c1ccc(Br)cc1,94%
2,Cc1ccc(Cl)cc1NC(=O)c1ccccn1,90%
3,CCCCCN1CC(O)=C(c2nc(-c3ccc(Cl)cc3)cs2)C1=N,135% [activator] (active)
4,O=S(=O)(c1cccc(C(F)(F)F)c1)N1CCN(c2cnccn2)CC1,99%
5,COc1cc(CNC2CCCC2)c(Br)cc1OCc1ccccc1,96%
6,O=C(Nn1cnc2ccccc2c1=O)c1ccc([N+](=O)[O-])cc1Cl,96%
7,COc1ccc(S(=O)(=O)N2CCOCC2)cc1C(=O)Nc1nc2ccccc2s1,75% (active)
8,COc1cc(COCC(O)CN2CCN(Cc3ccc4c(c3)OCO4)CC2)cc(OC)c1OC (centres undefined),102%
9,O=C(Nc1cccnc1)c1ccc(Cl)c([N+](=O)[O-])c1,98%
10,Cc1ccc(NC(=O)NC2CCCCC2)cc1S(=O)(=O)N1CCOCC1,99%
11,CC(=O)NCCC(=O)Nc1cc(S(=O)(=O)N2CCOCC2)ccc1N1CCOCC1,100%
12,CC(C)C(C)(C#N)NC(=O)CSc1nncn1-c1ccccc1 (centres undefined),104%
13,O=C(CSc1ccccc1F)NC1CCS(=O)(=O)C1 (centres undefined),96%
14,CC(NC(=O)COC(=O)c1ccc2c(c1)OCO2)c1ccccc1 (centres undefined),101%
15,CSc1nsc(SC)c1NC(=O)OC1CCCCC1,30% (active)
16,CCOC(=O)c1ccc(NC(=S)N2CCCC2)cc1,96%
17,Cc1ccc(CSc2nc3[nH]ncc3c(=O)[nH]2)cc1,77% (active)
18,N#Cc1ccc(CSc2nnc3ccccn23)cc1,104%
19,COc1ccccc1-c1noc(CSc2nc(C)cc(=O)[nH]2)n1,93%
20,COC(=O)C1=C(C)NC(=O)/C1=C/c1ccc(CNS(=O)(=O)c2ccc(C)cc2)o1,100%
21,COc1ccc(NC(=O)c2ccccc2[N+](=O)[O-])cc1OC,105%
22,O=C(CN1CCN(Cc2ccc(F)cc2Cl)C1=O)NCc1cccs1,99%

row,SMILES,GTP binding activity (% of control)
1,CC(=O)N1N=C(c2ccccc2)OC1c1cccnc1 (centres undefined),98%
2,COc1ccccc1NC(=O)CCSc1nnc(-c2ccc(O)cc2)o1,95%
3,CCOc1ccc(NC(=O)NNC(=O)c2ccc(Cl)cc2Cl)cc1,96%
4,CCC1SC(CC)C(=O)N(CC(=O)NC2CCCCC2)C1=O (centres undefined),99%
5,CCOc1cc(C2C(C(=O)OC(C)C)=C(C)NC3=C2C(=O)CCC3)cc([N+](=O)[O-])c1O (centres undefined),98%
6,COCCN(CCOC)C(=S)Nc1ccccc1Cl,95%
7,CCOc1ccccc1N=C1NC(=O)CS1,96%
8,CN(C(=O)COc1ncnc2c1cnn2-c1ccccc1)C1CCCCC1,102%
9,CC(=O)c1ccc(N2CCN(S(=O)(=O)c3c(C)[nH]c(=O)[nH]c3=O)CC2)cc1,99%
10,O=C(CNC(=O)c1cc(=O)[nH]c2ccccc12)Nc1ccc(F)c(F)c1,97%
11,CCOC(=O)CSC1=N/C(=C/c2ccc(-n3cncn3)cc2)C(=O)N1C(C)=O,96%
12,COc1cccc(CNC(=O)CCC2CCCN(C(=O)c3cc(C)[nH]n3)C2)c1 (centres undefined),100%
13,O=C(C1CCCN1S(=O)(=O)c1ccc(Br)cc1)N1CCOCC1 (centres undefined),97%
14,CC(C)(C)c1ccc(C(=O)CSc2ncn[nH]2)cc1,105%
15,CSc1ncccc1C(=O)NC1CCCCCC1,99%
16,O=C(Nc1cccc(CCc2ccccn2)c1)c1ccc(Cl)cc1,97%
17,CC1CN(CCCOc2ccccc2-c2ccccc2)CC(C)O1 (centres undefined),94%
18,COC(=O)Cn1cc(/C=C/[N+](=O)[O-])c2ccccc21,93%
19,CCc1ccc(Oc2nc([N+](=O)[O-])nn2C)cc1,98%
20,COCCNC(=S)N1CCC(NC(=O)C23CC4CC(CC(C4)C2)C3)CC1,104%
